# ALOX12 inh – Primary qHTS assay for inhibitors of human arachidonate 12S-lipoxygenase (ALOX12): Round 2. purified 12hLO, xylenol orange hydroperoxide absorbance. Potency, µM (top dose mostly 108 µM), actives largely listed as inhibitors. 580,000 tested, 1.1% active. AID 1671190, 2021
# Target sequence (P18054 whole entry, looked up): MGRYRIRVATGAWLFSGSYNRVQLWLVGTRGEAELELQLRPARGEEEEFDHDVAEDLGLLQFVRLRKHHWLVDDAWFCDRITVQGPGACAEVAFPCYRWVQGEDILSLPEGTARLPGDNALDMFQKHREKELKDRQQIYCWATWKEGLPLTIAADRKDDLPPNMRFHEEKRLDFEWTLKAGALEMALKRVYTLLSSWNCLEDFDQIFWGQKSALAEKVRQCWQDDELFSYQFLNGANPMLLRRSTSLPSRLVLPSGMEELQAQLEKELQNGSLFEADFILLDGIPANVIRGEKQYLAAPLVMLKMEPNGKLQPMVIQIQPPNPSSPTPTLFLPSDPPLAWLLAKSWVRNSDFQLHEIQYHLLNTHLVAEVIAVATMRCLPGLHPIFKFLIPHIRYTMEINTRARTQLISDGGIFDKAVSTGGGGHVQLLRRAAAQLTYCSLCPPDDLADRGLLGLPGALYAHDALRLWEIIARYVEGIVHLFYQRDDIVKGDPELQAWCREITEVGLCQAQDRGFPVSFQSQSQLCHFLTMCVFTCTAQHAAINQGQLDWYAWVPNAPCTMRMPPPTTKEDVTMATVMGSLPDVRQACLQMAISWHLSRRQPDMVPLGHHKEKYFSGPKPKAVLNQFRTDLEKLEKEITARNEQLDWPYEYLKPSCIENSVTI
#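 Purified human 12hLO (150 nM final) in 25 mM Hepes, 0.01% Triton X-100, pH 7.0 was preincubated 15 min at room temperature with compound. Then 40 uM arachidonic acid was added, 30 min. Hydroperoxide was read by Fe-XO absorbance ratio 573/405 nm.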
# DT40 TDP1 CPT – qHTS for Inhibitors of human tyrosyl-DNA phosphodiesterase 1 (TDP1): qHTS in cells in presence of CPT | chicken DT40 Tdp1-/-;hTDP1 cells + 20 nM CPT, ATP luminescence, 48 h | Potency, µM (highest dose often 46.2 µM), most hits filed as inhibitors | 420,000 tested, 12% active; further: nearly all actives have a fitted effect of over 55% in size
#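 Chicken DT40 Tdp1-/- cells complemented with human TDP1, 400 cells/well, exposed to compounds plus 20 nM camptothecin for at least 48 h at 37 C; viability read as ATP content by CellTiter-Glo luminescence.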
# HT1080-NT tox – qHTS for induction of synthetic lethality in tumor cells producing 2HG: qHTS for the HT-1080-NT fibrosarcoma cell line; HT-1080-NT fibrosarcoma viability, CellTiter-Glo ATP luminescence, 48 h; Potency, µM (series often up to 46.1 µM), actives largely listed as cytotoxic; 360,000 tested, 1.6% active; AID 686970, 2013;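 further: NT is the 2HG producing partner of a matched IDH1 knockdown line; nearly all actives have a fitted effect of over 55% in size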
#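 Luminescent CellTiter-Glo readout after 48 hours of compound exposure at 37 degrees C defined viability of HT-1080-NT cells. Activity was normalized to DMSO wells and cell-free media wells; concentration-response curves were fitted and assigned curve classes.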
# TDP1 cell noCPT – qHTS for Inhibitors of human tyrosyl-DNA phosphodiesterase 1 (TDP1): qHTS in cells in absence of CPT; Potency, µM (highest dose often 46.2 µM), usual class: inhibitors; AID 686978, 2013; 420,000 tested, 15% active; DT40 Tdp1-/- hTDP1 cells, no CPT, ATP luminescence, 48 h; further: nearly all actives have a fitted effect of over 55% in size
#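 Readout: luminescence from CellTiter-Glo after 30 min in the dark at RT. Cells: DT40 Tdp1-/- with stable hTDP1, 400/well. Exposure: compounds alone, ≥48 hr, 37 °C.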
# IL1B secr inh – qHTS for Inhibitors of Inflammasome Signaling: IL-1-beta AlphaLISA Primary Screen. THP-1 LPS/ATP IL-1B secretion, AlphaLISA, 16 h; active compounds read low. 360,000 tested, 4.7% active. AID 743279, 2014. activity change, % at 57.5 µM; in the data active means activity change below about -50%; inconclusive means mostly about -30% to -49%
#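 THP-1 cells pretreated 1 hr with compounds (up to 57.5 uM final), then stimulated with LPS (250 ng/mL final) plus ATP (1.25 mM final); secreted IL-1B measured by AlphaLISA after 16 hr, decreased signal indicating inhibition.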
# HT1080 IDH1KD tx – qHTS for induction of synthetic lethality in tumor cells producing 2HG: qHTS for the HT-1080-IDH1KD cell line | HT-1080 IDH1 knockdown viability, ATP luminescence, 48 h | Potency, µM (top dose mostly 46.1 µM), actives largely listed as cytotoxic | 360,000 tested, 2% active | AID 686971, 2013
#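 % activity derives from luminescence (CellTiter-Glo), normalised to DMSO and no-cell wells. HT-1080-IDH1KD cells, 750/well, had 48 h compound exposure at 37 °C.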
# Hits are given with their value; - = inactive; ? = inconclusive; . = no result shown; ! = not confirmed by another sample; [ ] = dose if it differs, or a comment. Only a selection was taken, and hits are over-represented in it overall. Unless noted, the call rests on the fitted dose curve; in most records, active means well fitted curve in the direction sought with a large enough effect; inconclusive means small, poorly fitted or top-dose-only effect, or another doubt; inactive means no such curve, though single readings can be large; an effect the other way counts as inactive or inconclusive.
SMILES,ALOX12 inh,DT40 TDP1 CPT,HT1080-NT tox,TDP1 cell noCPT,IL1B secr inh,HT1080 IDH1KD tx
O=C(CCCCn1ccc(=O)[nH]c1=O)Nc1ccc(O)c(C(=O)O)c1,-,-,-,-,-,-
O=C(Nc1ccccc1)c1cccnc1NCCc1ccccc1,-,?,-,16.4µM,-,-
c1ccc(-n2cc(CN3CCCCC3c3ccccn3)nn2)cc1 (stereo not given),20µM,.,.,.,.,.
CC[N+](CC)(CC)CCOc1ccc(/C=C/c2ccccc2)cc1,50.1µM!,4.61µM,?,2.59µM,-,16.4µM
C=CCOC(=O)COc1ccc2c(=O)c(Oc3ccc(OC)cc3)coc2c1,-,.,.,.,.,.
CCc1ccc(NC(=O)CSc2nc(=O)n(Cc3cccnc3)c3c2CCC3)cc1,-,?,.,16µM,.,.
O=C(NCc1cccs1)c1nc(-c2ccccc2)c2ccccn12,-,.,.,.,.,.
CCN1c2cc(C(=O)N3CCSCC3)ccc2C(=O)N2CCCCCC21 (stereo not given),-,.,.,.,.,.
O=C1Nc2ccc(-c3ccccc3F)cc2C(=O)N2CCN(C(=O)C3CCCCC3)C[C@H]12,-,.,.,.,.,.
FC(F)(F)c1cccc(NC(=S)N(CCCN2CCCC2)Cc2cccn2Cc2ccc(Cl)cc2)c1,?,?,?,16.4µM,-89.4,23.1µM
Cc1nc2nc(SCC(=O)NCc3ccccc3)nn2c(C)c1Cc1ccccc1Cl,-,?,.,?,.,.
Cc1cc(/C=C2\NC(=O)NC2=O)c(C)n1-c1ccc(N2CCOCC2)cc1,-,?,-,20.6µM,-,-
CCC(CC)NC(=O)C1CCCN(Cc2ccncc2)CCC(=O)NCC1 (stereo not given),-,.,.,.,.,.
Cc1cc(C(=O)CSc2nnc(-c3ccco3)o2)c(C)n1-c1ccc2c(c1)OCCO2,-,?,-,21µM,-,-
Cc1ccccc1Cn1c2ccccc2c2cnn(CC(=O)NCCc3ccccc3)c(=O)c21,-,16.4µM,.,?,.,.
CC(C)CC(NC(=O)c1cccc(-n2cnnc2)c1)c1ncnn1C (stereo not given),-,.,.,.,.,.
Cc1nc2scc(-c3ccccc3)c2c(=O)o1,-,-,-,-,-,-
COc1ccc(Cn2c(C(=O)O)c(CNCc3cccs3)c3ccc(C)cc32)cc1,?,?,.,18.4µM,.,.
CC(/C=N/NC(=O)c1cccs1)=C\c1ccccc1,-,-,-,8.2µM,-,-
CCc1cccc(C)c1Nc1c(-c2cccs2)nc2ncccn12,-,?,.,16.4µM,.,.
CCOC(=O)C1=CCC2c3c(c4ccccc4n3C)C(=O)C1N2C(=O)OC(C)(C)C (stereo not given),-,?,-,?,-,-
CCCCCCCCCCCC(=O)Nc1ccc(C)c(C)c1,-,.,.,.,.,.
CCOC(=O)N1CCN(CCc2ccccc2)CC1,-,-,-,-,-,-
O=C(c1ccc(Oc2ccc([N+](=O)[O-])cc2)cc1)N1CCCCCC1,-,?,-,?,-77.7,?
CCOC(=O)C1=C(C)N=c2s/c(=C/c3cccc([N+](=O)[O-])c3O)c(=O)n2C1c1cc(OC)c(OC)c(OC)c1 (stereo not given),?,?,-,7.3µM,-,-
SMILES,ALOX12 inh,DT40 TDP1 CPT,HT1080-NT tox,TDP1 cell noCPT,IL1B secr inh,HT1080 IDH1KD tx
CCN(CC)c1ccc(C(=O)NCc2nnc3cc(-c4nc(C(C)C)no4)ccn23)cc1,-,.,.,.,.,.
CNc1nc(NCCCN2CCCC2=O)c2sccc2n1,-,-,-,-,-,-
CC(=O)Nc1ccc(S(=O)(=O)Nc2cc(-c3cn4ccccc4n3)ccc2C)cc1,-,?,.,21µM,.,.
O=C1C=C(c2ccc(Oc3ccccc3)cc2)C[C@@H](c2ccc(F)cc2)C1,-,18.4µM,-,?,?,-
COc1ccc(OC)c(C(=O)c2c(C)oc3cc(Br)c(O)c(CN(C)C)c23)c1,?,?,-,20.6µM,-,-
CCCCCCCCC/C=N/NC(=S)NC1CCCCC1,28µM,.,.,.,.,.
COc1ccc(NC(=O)c2ccc3c(=O)n(-c4ccc(OC)cc4OC)c(=S)[nH]c3c2)c(OC)c1,-,23.1µM,-,20.6µM,-,-
Cc1nc2c(o1)C(=O)c1ccccc1C2=Nc1ccccc1,-,2.3µM,5.8µM,2.1µM,-100,2.9µM
C[C@H](NC(=O)c1nc[nH]c1C(=O)N[C@H](C)c1ccccc1)C(=O)OC(C)(C)C,-,14.6µM,-,?,-,-
COC(=O)[C@@]12CCCCN1[C@H](c1ccc(-c3cc(C(C)=O)cs3)cc1)[C@H]1C(=O)N(C)C(=O)[C@H]12,-,5.17µM,-,3.66µM,-,-
CN1CC2(CCN(C(=O)Cc3ccc(-n4cnnn4)cc3)CC2)CC1=O,-,.,.,.,.,.
CCOC(=O)C1CCN(Cc2cccc(Oc3ccc(Cl)cc3)c2)CC1,1.41µM,?,-,-,-,-
CN1Cc2ccc(C(=O)Nc3ccc4cn[nH]c4c3)cc2OCC1=O,-,.,.,.,.,.
Cc1nc(N2CCN(C)CC2)c2c(C)c(C(=O)Nc3ccc(C)c(F)c3)sc2n1,-,16µM,-[9.24 µM],?,-60,14µM
CCN(CCCCN1C(=O)c2ccccc2C1=O)c1ccc2c(c1)C(=O)N(C)C2=O,-,?,-,18µM,-,-
O=C(CS(=O)c1ccccc1[N+](=O)[O-])Oc1ccc(Br)cc1 (stereo not given),-,-,-,-,-62,-
O=[N+]([O-])c1ccc(NNS(=O)(=O)c2cc(Cl)ccc2Cl)nc1,-,21µM,-,?,-,-
Cc1cc(-c2ccc(C)c(S(=O)(=O)NCC3CCN(Cc4ccc(F)cc4)CC3)c2)on1,-,18µM,?,?,-88,?
COc1ccc(C(=O)N2CCC(N3CCN(c4ccccc4)CC3)CC2)cc1OC,-,-,-,-,-,-
NS(=O)(=O)c1ccc(N/N=C/c2cccc(Oc3ccccc3)c2)c([N+](=O)[O-])c1,-,.,.,.,.,.
O=C1CCN(C(=O)c2ccccc2)CCCC(C(=O)NCCN2CCc3ccccc3C2)CCN1 (stereo not given),-,.,.,.,.,.

# Compound activity deposited in PubChem BioAssay by National Center for Advancing Translational Sciences (NCATS).
